Experimental data reported in PubChem BioAssay (NCI).
Several values for one entry are separate records, joined by “and”; a condition that tells them apart may be missing. Equal entries are not always repeated. Compounds without any hit were thinned out: in the full panel of roughly 83,000, 20% have a hit.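 Values shown are percent growth following 48 h exposure of cells in 96-well plates to a single concentration of compound; below 10 was considered active.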 Activity calls are given as the source filed them.

The compounds below were run on MDA-MB-468 breast (assay: NCI-60 one-dose screen, 48 h (100 = growth as untreated, 0 = no growth, -100 = all killed)). Conditions: 10 µM unless noted.

| Compound | growth |
| --- | --- |
| CC(CN(C)C)Oc1ccc(OC(C)CN(C)C)c2c1C(=O)c1ccccc1C2=O (centres undefined) | 33.2% (inactive) |
| CC1CCCC(=O)O1 (centres undefined) | 97.4% (inactive) and 97.3% (inactive) |
| CCCCCCCCCC[N+](C)(C)C | -31.3% (active) |
| CCCCCCCCn1ccc2cc(NC(=O)Cn3cc(CN4CCCC4)nn3)ccc21 | 16.1% (inactive) |
| OB(O)c1ccccc1 | 110% (inactive) |
| COc1ccc(C(=O)CSc2nc(-c3cc(OC)ccc3OC)cc(-c3ccc(OC)cc3)c2C#N)cc1 | 105% (inactive) |
| Clc1nc(Oc2ccccc2)nc(-c2cn(-c3ccccc3)c3ccccc23)n1 | 88.2% (inactive) |
| C[C@@H](N)c1ccc(C(=O)Nc2ccnc3[nH]ccc23)cc1 | 49.2% (inactive) |
| COc1cc(C(=O)/C=C/c2c(C(F)(F)F)nc3sccn23)cc(OC)c1OC | -53.4% (active) |
| O=c1c2ccccc2n2cnc3ccc(Cl)c1c32 | 79.1% (inactive) |
| Clc1ccc(-c2c3ccc(=[N+]4CCCCC4)cc-3oc3cc(N4CCCCC4)ccc23)cc1 | -87.4% (active) |
| NC1(C(=O)N[C@@H](CCO)c2ccc(Cl)cc2)CCN(c2ncnc3[nH]ccc23)CC1 | 4.8% (active) |
| CC(=O)c1ccc2c(c1)CCN2 | 104% (inactive) |
| O=C1C(Cl)=C(NCCCN2CCOCC2)C(=O)c2ccccc21 | 64.7% (inactive) |
| O=C(NCCc1ccccc1)Nc1ccc2cc3ccc(NC(=O)NCCc4ccccc4)cc3nc2c1 | -5.36% (active) |
| FC(F)(F)c1cc(Nc2cccc(Oc3ccc(NC4=NCCN4)nc3)c2)ccc1Cl | -37.6% (active) |
| c1ccc(Cc2nn3cc(-c4ccccc4)nc3s2)cc1 | 101% (inactive) |

| Compound | growth |
| --- | --- |
| CCCCO[C@@H]1C=C2[C@H]3CC(C)(C)C(=O)C[C@]3(C(=O)O[C@@H]3O[C@H](CO[C@@H]4O[C@H](CO)[C@@H](OC5OC(C)C(O)C(O)C5O)[C@H](O)[C@H]4O)[C@@H](O)[C@H](O)[C@H]3O)CC[C@@]2(C)[C@]2(C)CC[C@H]3C(C)(C)C(=O)CC[C@]3(C)[C@@H]12 (some centres undefined) | 101% (inactive) |
| CCC(=O)Oc1ccc(/C(=C(/C)Cc2cccc(OC)c2)c2ccc(OCCN(C)C)cc2)cc1 | 76.1% (inactive) |
| CN1CCN(Cc2ccc(NC(=O)c3nc4ccc5[nH]ncc5c4c4c3CCCC4)cc2C(F)(F)F)CC1 | -92.9% (active) |
| COc1ccc(OC)c(/C=C2\CCc3ccccc3C2=O)c1 | -5.15% (active) |
| Oc1c(CN2CCCCC2)ccc2cccnc12 | 72.3% (inactive) and 81.8% (inactive) |
| O=C1/C=C/[C@@H](O)[C@@H]2C[C@@H](O)C[C@H]2/C=C/CCC[C@H](CCc2ccc(NC(=S)Nc3ccc4c(c3)C(=O)OC43c4ccc(O)cc4Oc4cc(O)ccc43)cc2)O1 | -17.5% (active) |
| Cc1ccc(-c2nc3c(N=Nc4ccc(S(N)(=O)=O)cc4)c(N)nn3c(N)c2C#N)cc1 | 5.87% (active) |
| CCOC(=O)Cc1cnc(N/N=C(\C)c2cc3ccccc3o2)s1 | 99.8% (inactive) |
| COC1(CC[C@@H](C)COC2OC(CO)C(O)C(O)C2O)O[C@H]2C[C@H]3[C@@H]4CC=C5C[C@@H](OC6OC(CO)C(OC7OC(C)C(O)C(O)C7O)C(O)C6OC6OC(C)C(O)C(O)C6O)CC[C@]5(C)[C@H]4CC[C@]3(C)[C@H]2[C@@H]1C (some centres undefined) | -24% (active) |
| C=C(Cl)C(=NC(C)(C)C)Nc1ccccc1C | 39.2% (inactive) |
| CC1OC(n2c3ccccc3c3c4c(c5c6ccccc6[nH]c5c32)C(=O)N(CCN[C@@H]2CCC[C@H]2N)C4=O)CC(O)C1O (some centres undefined) | -26.9% (active) |
| O=c1cc(-c2cccnc2)oc2c1ccc1ccccc12 | 65% (inactive) |
| COc1ccc(C/C(C)=C(/c2ccc(OCCN3CCCCC3)cc2)c2ccc(OC(=O)NCc3ccccc3)cc2)cc1 | -82.7% (active) |
| CC(=O)c1cc2c(N)c(C(=O)Nc3cccc(F)c3C)sc2nc1C | 54.2% (inactive) |
| COC(=O)[C@H]1[C@H]2C[C@@H]3c4[nH]c5cc(OC)ccc5c4CCN3C[C@H]2C[C@@H](OC(=O)/C=C/c2cc(OC)c(OC)c(OC)c2)[C@@H]1OC | 9.21% (active) |
| CCCCCCCCCCCCCCCCCBr | 99.8% (inactive) |
| CC1(C)C(=O)/C(=C\c2ccccn2)C[C@]2(C)[C@H]3CC[C@@H]4[C@@H](C(=O)/C=C/c5ccccn5)CC[C@@]4(C)[C@]3(C)CC[C@@H]12 | -50.6% (active) |
